Experimental data: the supplement of paper PMC10849652
Of roughly 7,900 targets only a part is listed; those with a hit were picked by preference. About 0.6% of all pairs of compound and target were hits. Values without a mark were called inactive.

Experiments:
Experiment in all cases: log2 fold change, soluble protein after heating vs DMSO (PISA); higher = thermal stabilisation; K562 cells, 10 uM, 30 min; active = over 0.2 and 3.5 SD of the protein, either way, in both replicates (recomputed)
saracatinib = compound: CN1CCN(CCOc2cc(OC3CCOCC3)c3c(Nc4c(Cl)ccc5c4OCO5)ncnc3c2)CC1 [saracatinib]
Outline: (§1)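 Aliquots of K562 cells (2×10^6 cells/mL) treated with 10 μM compound for 30 min were heated for 3 min over 48°C-58°C. After pooling and extraction in PBS with 0.5% NP-40 at 4°C, soluble protein from a 21,000xg, 90 min spin was quantified by TMTpro 16plex LC-MS/MS with channel sums equalised. Thermal stability is expressed against control samples, from duplicates, as a log2 fold change.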

sotrastaurin = compound: CN1CCN(c2nc(C3=C(c4c[nH]c5ccccc45)C(=O)NC3=O)c3ccccc3n2)CC1 [sotrastaurin]
Outline: as §1

alvocidib = compound: CN1CC[C@H](c2c(O)cc(O)c3c(=O)cc(-c4ccccc4Cl)oc23)[C@H](O)C1 [alvocidib]
Outline: as §1

Tubastatin A = compound: CN1CCc2c(c3ccccc3n2Cc2ccc(C(=O)NO)cc2)C1 [Tubastatin A]
Outline: as §1

[1] = compound: CNC(=O)C1=CC=CC=C1NC2=NC(=NC=C2Cl)NC3=C(C=C(C=C3)N4CCOCC4)OC
Outline: as §1

defactinib = compound: CNC(=O)c1ccc(Nc2ncc(C(F)(F)F)c(NCc3nccnc3N(C)S(C)(=O)=O)n2)cc1 [defactinib]
Outline: as §1

rucaparib = compound: CNCc1ccc(-c2[nH]c3cc(F)cc4c3c2CCNC4=O)cc1 [rucaparib]
Outline: as §1

[2] = compound: CNc1nc(-c2ccc3c(N)n[nH]c3c2)cc(N2C[C@@H](C(=O)NC3CCCCC3)CC[C@H]2C)n1
Outline: as §1

encorafenib = compound: COC(=O)N[C@@H](C)CNc1nccc(-c2cn(C(C)C)nc2-c2cc(Cl)cc(NS(C)(=O)=O)c2F)n1 [encorafenib]
Outline: as §1

[3] = compound: COC(=O)[C@H](CCSC)NC(=O)C1=C(C=C(C=C1)NC[C@H](CS)N)C2=CC=CC=C2
Outline: as §1

[4] = compound: COC1=CC=C(C=C1)CN2C=CC3=C2C=C(C=C3)C(=O)NO
Outline: as §1

filanesib = compound: CON(C)C(=O)N1N=C(c2cc(F)ccc2F)S[C@@]1(CCCN)c1ccccc1 [filanesib]
Outline: as §1

zotarolimus = compound: CO[C@H]1C[C@@H]2CC[C@@H](C)[C@@](O)(O2)C(=O)C(=O)N2CCCC[C@H]2C(=O)O[C@H]([C@H](C)C[C@@H]2CC[C@H](n3cnnn3)[C@H](OC)C2)CC(=O)[C@H](C)/C=C(\C)[C@@H](O)[C@@H](OC)C(=O)[C@H](C)C[C@H](C)/C=C/C=C/C=C/1C [zotarolimus]
Outline: as §1

idasanutlin = compound: COc1cc(C(=O)O)ccc1NC(=O)[C@@H]1N[C@@H](CC(C)(C)C)[C@](C#N)(c2ccc(Cl)cc2F)[C@H]1c1cccc(Cl)c1F [idasanutlin]
Outline: as §1

alisertib = compound: COc1cc(Nc2ncc3c(n2)-c2ccc(Cl)cc2C(c2c(F)cccc2OC)=NC3)ccc1C(=O)O [alisertib]
Outline: as §1

[5] = compound: COc1cc2nc(-c3cc(F)ccc3O)nc(N[C@@H]3CNC[C@H]3C(C)(C)O)c2cc1OC
Outline: as §1

gefitinib = compound: COc1cc2ncnc(Nc3ccc(F)c(Cl)c3)c2cc1OCCCN1CCOCC1 [gefitinib]
Outline: as §1

[6] = compound: COc1cccc2cc(-c3nc([C@H]4CC[C@H](C(=O)O)CC4)n4ncnc(N)c34)[nH]c12
Outline: as §1

lapatinib = compound: CS(=O)(=O)CCNCc1ccc(-c2ccc3ncnc(Nc4ccc(OCc5cccc(F)c5)c(Cl)c4)c3c2)o1 [lapatinib]
Outline: as §1

pictilisib = compound: CS(=O)(=O)N1CCN(Cc2cc3nc(-c4cccc5[nH]ncc45)nc(N4CCOCC4)c3s2)CC1 [pictilisib]
Outline: as §1

UniProt P49448, sequence (P49448 whole entry, looked up): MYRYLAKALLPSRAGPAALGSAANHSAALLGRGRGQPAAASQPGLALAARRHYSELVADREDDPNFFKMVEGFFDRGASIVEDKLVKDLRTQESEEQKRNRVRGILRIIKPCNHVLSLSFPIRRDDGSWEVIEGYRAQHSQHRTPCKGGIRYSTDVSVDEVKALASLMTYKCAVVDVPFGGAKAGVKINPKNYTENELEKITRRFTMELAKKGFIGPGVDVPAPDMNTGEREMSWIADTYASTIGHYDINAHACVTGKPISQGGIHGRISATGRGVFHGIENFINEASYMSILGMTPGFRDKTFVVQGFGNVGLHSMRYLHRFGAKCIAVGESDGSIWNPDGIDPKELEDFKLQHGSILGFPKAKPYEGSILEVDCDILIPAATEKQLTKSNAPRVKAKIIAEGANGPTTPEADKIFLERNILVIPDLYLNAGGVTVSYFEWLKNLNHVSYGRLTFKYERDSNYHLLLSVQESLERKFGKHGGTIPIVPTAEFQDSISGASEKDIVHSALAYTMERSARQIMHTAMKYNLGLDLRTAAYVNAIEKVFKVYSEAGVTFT
UniProt Q13227, sequence (Q13227 whole entry, looked up): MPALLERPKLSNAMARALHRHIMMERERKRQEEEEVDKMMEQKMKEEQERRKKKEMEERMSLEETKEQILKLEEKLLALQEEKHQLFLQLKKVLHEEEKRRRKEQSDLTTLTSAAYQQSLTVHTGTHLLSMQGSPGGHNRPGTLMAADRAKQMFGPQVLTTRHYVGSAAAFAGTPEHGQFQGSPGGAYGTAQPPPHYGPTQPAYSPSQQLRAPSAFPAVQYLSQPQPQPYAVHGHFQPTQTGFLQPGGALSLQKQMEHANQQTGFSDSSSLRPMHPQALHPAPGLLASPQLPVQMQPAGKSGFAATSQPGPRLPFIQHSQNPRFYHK
UniProt Q14956, sequence (Q14956 whole entry, looked up): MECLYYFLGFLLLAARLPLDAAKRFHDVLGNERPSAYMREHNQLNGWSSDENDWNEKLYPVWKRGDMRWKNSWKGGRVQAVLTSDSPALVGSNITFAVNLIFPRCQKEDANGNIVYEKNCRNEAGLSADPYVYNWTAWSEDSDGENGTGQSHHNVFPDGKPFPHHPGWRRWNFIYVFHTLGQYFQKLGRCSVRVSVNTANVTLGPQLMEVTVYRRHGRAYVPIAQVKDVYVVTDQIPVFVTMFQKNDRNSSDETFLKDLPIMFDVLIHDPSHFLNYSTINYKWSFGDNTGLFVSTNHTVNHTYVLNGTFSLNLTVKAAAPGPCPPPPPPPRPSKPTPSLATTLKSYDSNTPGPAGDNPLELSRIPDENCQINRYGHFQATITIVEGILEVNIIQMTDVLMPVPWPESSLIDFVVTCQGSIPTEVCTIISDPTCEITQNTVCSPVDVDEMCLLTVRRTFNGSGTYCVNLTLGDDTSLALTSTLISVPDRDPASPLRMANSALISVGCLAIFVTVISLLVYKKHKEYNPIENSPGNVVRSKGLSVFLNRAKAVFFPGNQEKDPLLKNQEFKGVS
UniProt Q92917, sequence (Q92917 whole entry, looked up): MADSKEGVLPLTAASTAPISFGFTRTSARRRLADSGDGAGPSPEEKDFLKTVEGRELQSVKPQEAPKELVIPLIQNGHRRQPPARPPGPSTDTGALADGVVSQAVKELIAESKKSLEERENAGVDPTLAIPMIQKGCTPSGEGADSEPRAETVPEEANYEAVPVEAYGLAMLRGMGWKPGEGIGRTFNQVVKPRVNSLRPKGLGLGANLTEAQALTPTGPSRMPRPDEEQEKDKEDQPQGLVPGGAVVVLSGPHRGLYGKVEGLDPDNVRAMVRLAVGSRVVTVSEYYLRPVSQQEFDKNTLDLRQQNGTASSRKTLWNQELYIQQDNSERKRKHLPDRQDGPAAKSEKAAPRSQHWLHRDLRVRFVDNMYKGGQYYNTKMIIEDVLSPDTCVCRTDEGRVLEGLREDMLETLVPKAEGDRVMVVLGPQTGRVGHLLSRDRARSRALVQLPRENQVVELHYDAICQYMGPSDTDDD
UniProt Q53T59, sequence (Q53T59 whole entry, looked up): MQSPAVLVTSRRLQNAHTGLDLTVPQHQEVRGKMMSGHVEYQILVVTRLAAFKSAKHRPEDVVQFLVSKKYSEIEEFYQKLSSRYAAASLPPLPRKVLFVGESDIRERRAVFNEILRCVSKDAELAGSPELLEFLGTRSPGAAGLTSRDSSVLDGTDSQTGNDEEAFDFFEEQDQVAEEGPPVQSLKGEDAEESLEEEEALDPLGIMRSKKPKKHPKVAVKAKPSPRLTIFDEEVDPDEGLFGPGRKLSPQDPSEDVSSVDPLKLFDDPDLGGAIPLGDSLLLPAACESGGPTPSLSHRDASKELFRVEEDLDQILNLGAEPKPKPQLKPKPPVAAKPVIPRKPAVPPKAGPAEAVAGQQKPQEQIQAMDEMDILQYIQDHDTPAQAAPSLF
UniProt Q9BVP2, sequence (Q9BVP2 whole entry, looked up): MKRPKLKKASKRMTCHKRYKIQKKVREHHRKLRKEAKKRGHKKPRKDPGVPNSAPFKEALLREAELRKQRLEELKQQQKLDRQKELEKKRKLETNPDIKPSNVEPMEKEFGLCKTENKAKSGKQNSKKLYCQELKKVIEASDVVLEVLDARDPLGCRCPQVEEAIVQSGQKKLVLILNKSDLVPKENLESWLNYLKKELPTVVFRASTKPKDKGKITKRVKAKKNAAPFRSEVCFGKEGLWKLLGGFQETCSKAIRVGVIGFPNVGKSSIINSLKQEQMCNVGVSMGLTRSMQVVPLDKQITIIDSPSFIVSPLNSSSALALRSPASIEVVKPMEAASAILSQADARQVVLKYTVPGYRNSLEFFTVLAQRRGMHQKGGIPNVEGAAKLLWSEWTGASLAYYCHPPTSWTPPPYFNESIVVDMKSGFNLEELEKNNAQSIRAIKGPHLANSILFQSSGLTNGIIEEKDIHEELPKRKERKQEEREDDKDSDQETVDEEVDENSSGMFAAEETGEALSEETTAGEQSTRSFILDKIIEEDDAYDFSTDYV
UniProt O75146, sequence (O75146 whole entry, looked up): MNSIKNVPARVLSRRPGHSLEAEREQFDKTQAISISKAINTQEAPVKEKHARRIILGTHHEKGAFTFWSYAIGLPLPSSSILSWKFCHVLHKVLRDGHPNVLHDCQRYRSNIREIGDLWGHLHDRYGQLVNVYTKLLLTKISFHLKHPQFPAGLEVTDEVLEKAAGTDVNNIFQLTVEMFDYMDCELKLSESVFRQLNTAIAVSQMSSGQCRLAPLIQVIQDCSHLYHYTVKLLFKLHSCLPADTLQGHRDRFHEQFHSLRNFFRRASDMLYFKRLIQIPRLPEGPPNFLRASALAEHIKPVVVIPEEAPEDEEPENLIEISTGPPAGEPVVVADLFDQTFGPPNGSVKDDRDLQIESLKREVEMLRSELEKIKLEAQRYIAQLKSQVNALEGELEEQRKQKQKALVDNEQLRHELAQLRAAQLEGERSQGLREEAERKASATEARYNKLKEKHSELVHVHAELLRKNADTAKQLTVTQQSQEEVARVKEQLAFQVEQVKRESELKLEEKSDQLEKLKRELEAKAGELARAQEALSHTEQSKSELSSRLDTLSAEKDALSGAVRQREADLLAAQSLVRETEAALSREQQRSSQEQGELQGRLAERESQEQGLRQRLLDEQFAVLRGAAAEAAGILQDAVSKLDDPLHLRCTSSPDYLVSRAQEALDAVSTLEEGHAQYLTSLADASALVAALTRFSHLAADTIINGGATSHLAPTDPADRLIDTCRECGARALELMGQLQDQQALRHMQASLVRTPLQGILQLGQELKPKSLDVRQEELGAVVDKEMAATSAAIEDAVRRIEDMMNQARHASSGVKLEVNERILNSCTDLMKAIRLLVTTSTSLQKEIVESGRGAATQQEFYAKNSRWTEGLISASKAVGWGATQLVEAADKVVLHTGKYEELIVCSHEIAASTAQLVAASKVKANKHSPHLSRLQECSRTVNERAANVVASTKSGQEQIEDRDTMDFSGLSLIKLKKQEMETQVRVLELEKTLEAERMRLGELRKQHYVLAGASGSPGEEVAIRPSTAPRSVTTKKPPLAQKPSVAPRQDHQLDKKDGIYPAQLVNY
UniProt Q70Z53, sequence (Q70Z53 whole entry, looked up): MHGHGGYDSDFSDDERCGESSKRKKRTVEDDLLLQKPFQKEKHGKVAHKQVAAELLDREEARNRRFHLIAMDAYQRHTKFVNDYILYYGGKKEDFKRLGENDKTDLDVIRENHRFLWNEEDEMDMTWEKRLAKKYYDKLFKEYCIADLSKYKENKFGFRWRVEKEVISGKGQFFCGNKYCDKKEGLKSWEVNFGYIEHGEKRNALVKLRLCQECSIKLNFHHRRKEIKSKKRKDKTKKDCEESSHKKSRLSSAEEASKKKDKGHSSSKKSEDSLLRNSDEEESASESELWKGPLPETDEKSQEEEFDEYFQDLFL
UniProt P21695, sequence (P21695 whole entry, looked up): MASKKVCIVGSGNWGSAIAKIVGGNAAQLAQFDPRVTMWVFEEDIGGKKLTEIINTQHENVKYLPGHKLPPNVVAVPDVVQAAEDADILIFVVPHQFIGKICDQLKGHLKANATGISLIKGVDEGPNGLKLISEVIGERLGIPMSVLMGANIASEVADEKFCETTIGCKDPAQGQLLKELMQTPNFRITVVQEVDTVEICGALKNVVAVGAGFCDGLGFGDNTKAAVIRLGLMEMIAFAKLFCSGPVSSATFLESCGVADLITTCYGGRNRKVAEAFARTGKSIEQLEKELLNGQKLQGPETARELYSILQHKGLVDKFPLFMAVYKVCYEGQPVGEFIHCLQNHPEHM
UniProt P50213, sequence (P50213 whole entry, looked up): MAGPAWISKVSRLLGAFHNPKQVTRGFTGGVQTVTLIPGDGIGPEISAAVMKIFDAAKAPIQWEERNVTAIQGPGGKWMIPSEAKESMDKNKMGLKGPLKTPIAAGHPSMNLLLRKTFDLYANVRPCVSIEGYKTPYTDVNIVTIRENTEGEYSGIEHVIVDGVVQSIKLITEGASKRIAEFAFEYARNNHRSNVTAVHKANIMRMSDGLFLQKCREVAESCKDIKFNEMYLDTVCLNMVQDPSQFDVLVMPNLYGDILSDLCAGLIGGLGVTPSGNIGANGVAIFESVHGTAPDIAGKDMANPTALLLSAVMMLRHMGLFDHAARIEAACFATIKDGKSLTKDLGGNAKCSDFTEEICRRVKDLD

Target	log2 fold change (saracatinib)	log2 fold change (sotrastaurin)	log2 fold change (alvocidib)	log2 fold change (Tubastatin A)	log2 fold change [1]	log2 fold change (defactinib)	log2 fold change (rucaparib)	log2 fold change [2]	log2 fold change (encorafenib)	log2 fold change [3]	log2 fold change [4]	log2 fold change (filanesib)	log2 fold change (zotarolimus)	log2 fold change (idasanutlin)	log2 fold change (alisertib)	log2 fold change [5]	log2 fold change (gefitinib)	log2 fold change [6]	log2 fold change (lapatinib)	log2 fold change (pictilisib)
HDGFL2 (UniProt Q7Z4V5)	0.01	0.119	0.007	0.013	-0.061	-0.07	-0.051	-0.058	-0.016	0.036	0.032	0.056	-0.025	0.012	-0.051	-0.013	0.025	0.04	-0.019	-0.004
HIP1R (UniProt O75146)	0.051	-0.045	-0.069	0.007	0.037	-0.063	0.018	0.015	-0.019	0.016	-0.011	-0.039	-0.034	-0.046	0.114	0.027	-0.025	0	-0.041	-0.011
GLUD2 (UniProt P49448)	0.305 (active)	0.056	-0.017	-0.016	0.051	0.008	0.003	0.178	-0.117	-0.042	-0.041	-0.032	0.123	-0.07	-0.06	-0.003	0.061	0.023	0.191	0.216
GPKOW (UniProt Q92917)	-0.03	-0.031	-0.188	0.033	-0.107	-0.178	-0.036	0.069	0.034	-0.032	-0.055	-0.118	0.024	-0.06	0.039	-0.021	0.047	0.11	-0.005	-0.037
IFNGR1 (UniProt P15260)	0.05	-0.038	0.253	0.11	-0.215	0.051	0.056	-0.009	-0.026	0.088		0.091	-0.067	0.105	-0.09	0.207	0.097	0.143	-0.058	-0.085
FRA10AC1 isoform 3 (UniProt Q70Z53)	0.125	0.133	0.132	-0.023	-0.01	0	-0.035	-0.196	-0.103	-0.067	-0.022	0.179	-0.049	-0.319	-0.033	0.068	0	-0.005	-0.064	-0.11
GPS2 (UniProt Q13227)		-0.007		0.033	0.008	-0.079	0.02		0.041	-0.025	-0.108	0.018			-0.067	0.135	0.008	0.152	-0.044	
HBZ, A0A494C057					0.005		-0.058		-0.094						1.67		0.151	0.009		
HNRNPUL1 (UniProt M0R247)	-0.327	0.128	0.326	-0.054	-0.145		0.09	-0.431	-0.086		-0.028	0.029	-0.468	0.277		0.117	0.1		-0.15	
IDH3A isoform 2 (UniProt P50213)			-0.206	0.138	-0.117						0.32		-0.056	-0.246			0.029			
GPNMB (UniProt Q14956)					-0.221		0.007		-0.25											
FAT1 (UniProt Q14517)	-0.085	-0.072	0.021	-0.031	-0.041	-0.05		-0.094		-0.087	0.098	0.097	-0.08		-0.267	0.027	0.023	-0.098	0.029	0.041
GOPC (UniProt Q9HD26)	-0.147	0.01	0.065	0.177	0.216	0.033		0.164		-0.229	-0.059	0.259	0.329	0.007	-0.026	0.668 (active)	0.137	-0.146	0.15	0.08
GSE1 (UniProt Q14687)	-0.077		-0.186			0.027		-0.014		-0.498 (active)			-0.063				0.224			
HSPA2 (UniProt P54652)		0.038			0.809 (active)						-0.103	0.026		0.032	-0.077		0.005	0.076		
FHOD1 (UniProt Q9Y613)	-0.143	-0.112	0.292		-0.027	-0.042	0.442	0.101	0.187	0.049	-0.044	0.084	0.095	0.127	-0.161	0.186	-0.005	-0.253	0.014	0.01
GPD1 (UniProt P21695)	-0.005	0.065	0.131	-0.027	-0.298	-0.072		0.05		0.016		-0.083	0.022	-0.289	0.077	-0.051	0.368	0.111	0.015	0.203
FYB1 isoform 3 (UniProt O15117)	0.007	-0.101		-0.018	0	-0.112	0.028	-0.076	0.074	-0.01	0.001	0.06		-0.106	-0.035	0.026	0.103	0.134	0.068	0.108
GOLGA8R (UniProt I6L899)	-0.126		0.018	0.253	-0.148	-0.197	0.189	0.246	-0.098	-0.086	0.591 (active)		-0.027	0.022		0.345			-0.093	0.01
GNL3 (UniProt Q9BVP2)	-0.124	0.03	0.145	0.304		0.005	-0.052	0.044	-0.065	0.015		-0.038	-0.012	-0.212	-0.12		0.067	0.071		0.061
HS1BP3 (UniProt Q53T59)	0.107	-0.078	-0.275		-0.005	-0.066	-0.038	0.371 (active)	0.037	-0.175	0.032	-0.085	0.02	0.039		0.087	-0.196		0.118	
